The target of assay [1] is Androgen receptor (Homo sapiens) (UniProt P10275). The assay is described as follows: ATG_AR_TRANS: Attagene TRANS-FACTORIAL HepG2 Assay for human Androgen Receptor (AR) (AID 2282973). The settings on record: HepG2 Attagene TRANS-FACTORIAL AR reporter transcription. The procedure, abridged:
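Steps: transfect HepG2 with multiple GAL4-UAS reporter transcription units (TRANS format, exogenous NR-Gal4 protein); dose 24 h; isolate RNA, reverse-transcribe, PCR-amplify, FAM-label, HpaI-digest; resolve by capillary electrophoresis. Positive direction vs DMSO.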

Assay [2] concerns the target human MET Proto-Oncogene, Receptor Tyrosine Kinase (MET), MET (gene 4233) (UniProt P08581). The assay is described as follows: NVS_ENZ_hMet: NovaScreen (NVS) Enzymatic Assay for human MET Proto-Oncogene, Receptor Tyrosine Kinase (MET) (AID 2283180). The gist of the method:
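Hits from a 25 uM duplicate screen were retested in concentration series up to 50 uM. Enzyme activity was measured by fluorescence after electrophoretic separation of product from substrate, 1 h after compound addition, relative to DMSO.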

Assay [3] relates to rat Monoamine Oxidase, MAO-A, Peripheral (MAOAP), gene 29253. The experiment in a line: NVS_ENZ_rMAOAP: NovaScreen (NVS) Enzymatic Assay for rat Monoamine Oxidase, MAO-A, Peripheral (MAOAP) (AID 2283237). The gist of the method:
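Scintillation counting tracked MAO-A activity in a cell-free rat liver mitochondrial membrane prep, read 1.17 hours after compound addition. Single-point duplicate testing at 25 uM preceded concentration-response follow-up; activity was fitted relative to DMSO.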

The target of assay [4] is rat Monoamine Oxidase, MAO-B, Central (MAOBC), Maob (gene 25750) (UniProt P19643). The experiment in a line: NVS_ENZ_rMAOBC: NovaScreen (NVS) Enzymatic Assay for rat Monoamine Oxidase, MAO-B, Central (MAOBC) (AID 2283238). The procedure, abridged:
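Actives from a duplicate 25 uM screen went on to singleton concentration-response with a 50 uM maximum. Enzyme source was rat brain tissue MAO-B, assayed cell-free. Radiolabelled product was counted by scintillation 1.17 h post-dose, with signal loss relative to DMSO.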

Assay [5] has as its target rat Monoamine Oxidase, MAO-B, Peripheral (MAOBP), Maob (gene 25750) (UniProt P19643). The experiment in a line: NVS_ENZ_rMAOBP: NovaScreen (NVS) Enzymatic Assay for rat Monoamine Oxidase, MAO-B, Peripheral (MAOBP) (AID 2283242).
The target of assay [6] is human Phosphatase and Tensin Homolog (PTEN), PTEN (gene 5728) (UniProt P60484). The experiment in a line: NVS_ENZ_hPTEN: NovaScreen (NVS) Enzymatic Assay for human Phosphatase and Tensin Homolog (PTEN) (AID 2283203). The gist of the method:
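Loss of fluorescent product signal after mobility-shift separation reports PTEN activity, recombinant human enzyme, 1 h after compound addition. Single 25 uM duplicate screen, then concentration-response on actives; DMSO baseline.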

In assay [7] the target is human Caspase 2 (CASP2), CASP2 (gene 835) (UniProt P42575). The assay is described as follows: NVS_ENZ_hCASP2: NovaScreen (NVS) Enzymatic Assay for human Caspase 2 (CASP2) (AID 2283135). The gist of the method:
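Single-point duplicate testing at 25 uM preceded concentration series topping at 50 uM. Activity of the recombinant E. coli-derived protease was followed by fluorescent substrate cleavage 1 h post-dosing, relative to DMSO.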

For assay [8], the target named is human Fibroblast Growth Factor Receptor 1 (FGFR1), FGFR1 (gene 2260) (UniProt P11362). The experiment in a line: NVS_ENZ_hFGFR1: NovaScreen (NVS) Enzymatic Assay for human Fibroblast Growth Factor Receptor 1 (FGFR1) (AID 2283159).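 For AC50: hits lower the signal so potencies describe inhibitors of the kinase.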 The gist of the method:
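Cell-free recombinant kinase with fluorescent substrate, product separated by electrophoretic mobility shift; read 1 hour after dosing, loss of signal relative to DMSO. Initial screen in duplicate at 25 uM, actives followed in concentration series.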

Assay [9] has as its target Voltage-dependent N-type calcium channel subunit alpha-1B (Rattus norvegicus) (UniProt Q02294). The experiment in a line: NVS_IC_rCaChN: NovaScreen (NVS) Ion Channel Assay for rat Calcium Channel, Type N (CaChN) (AID 2283317).
The target of assay [10] is human AMP-activated Protein Kinase, alpha 1 (AMPKa1), PRKAA1 (gene 5562) (UniProt Q13131). The assay is described as follows: NVS_ENZ_hAMPKa1: NovaScreen (NVS) Enzymatic Assay for human AMP-activated Protein Kinase, alpha 1 (AMPKa1) (AID 2283130). The procedure, abridged:
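Compounds were screened in duplicate at 25 uM, and those reaching ~30% inhibition were titrated up to 50 uM. The enzyme was recombinant human AMPKα1, and kinase turnover was read by fluorescence/mobility shift 1 h post-dosing as loss of signal versus DMSO.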

Assay [11] deals with human Protein Tyrosine Phosphatase Receptor Type C (PTPRC), PTPRC (gene 5788) (UniProt P08575). The experiment in a line: NVS_ENZ_hPTPRC: NovaScreen (NVS) Enzymatic Assay for human Protein Tyrosine Phosphatase Receptor Type C (PTPRC) (AID 2283212). The gist of the method: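 Absorbance-based phosphatase activity of human PTPRC protein extracted from yeast was measured 1 h post-dosing. Compounds first tested at 25 uM in duplicate, then those passing threshold in singleton concentration series to 50 uM.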

Assay [12] concerns the target human Ephrin type-A Receptor 2 (EphA2), EPHA2 (gene 1969) (UniProt P29317). The experiment in a line: NVS_ENZ_hEphA2: NovaScreen (NVS) Enzymatic Assay for human Ephrin type-A Receptor 2 (EphA2) (AID 2283155). The procedure, abridged: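 Enzyme activity of recombinant EphA2 read by fluorescence after mobility-shift separation, 1 h after dosing. Chemicals first tested at 25 uM (duplicate); those passing threshold run as concentration series, top 50 uM, single replicate, relative to DMSO.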

Assay [13] addresses rat Gamma-Aminobutyric Acid Type A Receptor BDZ, alpha 6 site (GABARa6), Gabra6 (gene 29708) (UniProt P30191). The assay is described as follows: NVS_LGIC_rGABARa6: NovaScreen (NVS) Ligand-Gated Ion Channel Assay for rat Gamma-Aminobutyric Acid Type A Receptor BDZ, alpha 6 site (GABARa6) (AID 2283339). The gist of the method:
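Actives from a 25 uM duplicate screen were retested in concentration series (max 50 uM). Specific radioligand displacement from rat cerebellar membranes was counted by filter-based scintillation at 1 h; DMSO served as baseline.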

For assay [14], the target named is Norway rat Vesicular Monoamine Transporter (VMAT2), neurotransmitter transporter, Slc18a2 (gene 25549) (UniProt Q01827). The experiment in a line: NVS_TR_rVMAT2: NovaScreen (NVS) Transporter Assay for Norway rat Vesicular Monoamine Transporter (VMAT2), neurotransmitter transporter (AID 2283376).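 Note: actives lower the bound radioligand signal below the DMSO level.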 The procedure, abridged:
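Using rat forebrain membranes, specific radioligand binding to VMAT2 was measured by filtration and scintillation counting after 1 hour. Chemicals screened at 25 uM in duplicate, actives retested in concentration series, DMSO baseline.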

Assay [15] addresses human Aurora Kinase A - serine/threonine-protein Kinase 6 (AurA), AURKA (gene 6790) (UniProt O14965). The experiment in a line: NVS_ENZ_hAurA: NovaScreen (NVS) Enzymatic Assay for human Aurora Kinase A - serine/threonine-protein Kinase 6 (AurA) (AID 2283142). The procedure, abridged:
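Recombinant human AurA activity read by fluorescence after mobility-shift separation of product from substrate; 1 hour incubation. Chemicals first run in duplicate at 25 uM, then concentration series to 50 uM if over threshold; fitted relative to DMSO.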

Assay [16] addresses human IkappaB Kinase alpha (IKKa), CHUK (gene 1147) (UniProt O15111). The assay is described as follows: NVS_ENZ_hIKKa: NovaScreen (NVS) Enzymatic Assay for human IkappaB Kinase alpha (IKKa) (AID 2283167). The procedure, abridged:
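Compounds first run in duplicate at 25 uM, those meeting threshold (e.g. 30% inhibition) retested to maximum 50 uM. Enzyme activity of recombinant IKKa measured by fluorescence with electrophoretic mobility shift separation, 1 hour post-dosing, DMSO baseline.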

Assay [17] concerns the target human Matrix Metalloproteinase-1 (MMP1), MMP1 (gene 4312) (UniProt P03956). The assay is described as follows: NVS_ENZ_hMMP1: NovaScreen (NVS) Enzymatic Assay for human Matrix Metalloproteinase-1 (MMP1) (AID 2283181). The procedure, abridged: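 Cell-free fluorescent substrate assay of human MMP1, read after 1 h. A single 25 uM duplicate screen was followed by concentration series to a maximum of 50 uM for actives meeting threshold; inhibition analysed against DMSO baseline.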

The target of assay [18] is human Tyrosine Protein Kinase Receptor Tie-2 (Tie2), TEK (gene 7010) (UniProt Q02763). The assay is described as follows: NVS_ENZ_hTie2: NovaScreen (NVS) Enzymatic Assay for human Tyrosine Protein Kinase Receptor Tie-2 (Tie2) (AID 2283225). The procedure, abridged:
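Substrate and product were separated by mobility shift and detected by fluorescence after a 1-hour reaction with recombinant Tie2. Chemicals passing a 25 uM single-point screen were titrated to a maximum of 50 uM. Results were normalized to DMSO baseline.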

In assay [19] the target is rat Corticotropin Releasing Factor Receptor (CRF), Crhr1 (gene 58959) (UniProt P35353). The experiment in a line: NVS_GPCR_rCRF: NovaScreen (NVS) G Protein-Coupled Receptor Assay for rat Corticotropin Releasing Factor Receptor (CRF) (AID 2283300). The procedure, abridged: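 Single-concentration (25 uM, duplicate) radioligand binding on rat cortical membrane preparations, counted by scintillation after 2 h. Activity scored as signal loss relative to DMSO negative control.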

The target of assay [20] is Protein deacetylase HDAC6 (Homo sapiens) (UniProt Q9UBN7). The experiment in a line: NVS_ENZ_hHDAC6: NovaScreen (NVS) Enzymatic Assay for human Histone Deacetylase 6 (HDAC6) (AID 2283164). The procedure, abridged: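 Concentration-response runs up to 50 uM followed a duplicate 25 uM single-point screen. Deacetylase activity of recombinant human HDAC6 read by fluorescence after 1 h, with mobility-shift separation of substrate and product; DMSO as baseline.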

Records with an inconclusive call do not appear. The source made the active and inactive calls. Rule for the calls: active = hit-call score of the fitted dose curve at least 0.9, where 1 is the maximum; inconclusive = response in the unintended direction; inactive = score below 0.9.

Chain of human Caspase 2 (CASP2), CASP2 (gene 835) (P42575 whole entry, looked up): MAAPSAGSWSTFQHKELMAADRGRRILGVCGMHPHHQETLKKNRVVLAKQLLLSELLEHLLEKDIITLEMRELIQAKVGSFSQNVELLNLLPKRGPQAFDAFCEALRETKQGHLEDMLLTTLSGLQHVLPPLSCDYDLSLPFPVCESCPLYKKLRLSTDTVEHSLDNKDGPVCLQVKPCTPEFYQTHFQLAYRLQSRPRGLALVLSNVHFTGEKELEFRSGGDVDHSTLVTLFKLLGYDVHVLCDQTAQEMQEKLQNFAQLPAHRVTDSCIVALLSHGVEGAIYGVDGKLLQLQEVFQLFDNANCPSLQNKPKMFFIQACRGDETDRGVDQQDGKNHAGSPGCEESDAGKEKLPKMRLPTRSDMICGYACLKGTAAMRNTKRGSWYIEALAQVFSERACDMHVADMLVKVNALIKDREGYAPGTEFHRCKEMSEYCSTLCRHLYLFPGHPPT
Chain of human AMP-activated Protein Kinase, alpha 1 (AMPKa1), PRKAA1 (gene 5562) (Q13131 whole entry, looked up): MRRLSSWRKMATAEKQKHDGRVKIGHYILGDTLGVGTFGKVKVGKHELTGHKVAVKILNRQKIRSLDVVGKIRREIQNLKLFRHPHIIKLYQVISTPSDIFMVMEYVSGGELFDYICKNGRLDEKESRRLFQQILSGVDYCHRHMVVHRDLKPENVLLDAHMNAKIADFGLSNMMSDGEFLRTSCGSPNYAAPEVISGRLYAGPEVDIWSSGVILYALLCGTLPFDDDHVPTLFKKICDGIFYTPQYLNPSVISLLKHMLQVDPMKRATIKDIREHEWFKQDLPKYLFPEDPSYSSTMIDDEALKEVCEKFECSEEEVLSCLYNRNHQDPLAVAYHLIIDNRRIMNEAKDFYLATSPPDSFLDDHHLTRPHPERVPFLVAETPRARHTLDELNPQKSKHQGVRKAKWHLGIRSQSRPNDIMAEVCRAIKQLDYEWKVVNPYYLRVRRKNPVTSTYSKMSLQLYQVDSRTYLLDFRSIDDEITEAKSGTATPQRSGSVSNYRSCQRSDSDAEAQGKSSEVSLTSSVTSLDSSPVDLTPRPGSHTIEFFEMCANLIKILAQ
Chain of human Fibroblast Growth Factor Receptor 1 (FGFR1), FGFR1 (gene 2260) (P11362 whole entry, looked up): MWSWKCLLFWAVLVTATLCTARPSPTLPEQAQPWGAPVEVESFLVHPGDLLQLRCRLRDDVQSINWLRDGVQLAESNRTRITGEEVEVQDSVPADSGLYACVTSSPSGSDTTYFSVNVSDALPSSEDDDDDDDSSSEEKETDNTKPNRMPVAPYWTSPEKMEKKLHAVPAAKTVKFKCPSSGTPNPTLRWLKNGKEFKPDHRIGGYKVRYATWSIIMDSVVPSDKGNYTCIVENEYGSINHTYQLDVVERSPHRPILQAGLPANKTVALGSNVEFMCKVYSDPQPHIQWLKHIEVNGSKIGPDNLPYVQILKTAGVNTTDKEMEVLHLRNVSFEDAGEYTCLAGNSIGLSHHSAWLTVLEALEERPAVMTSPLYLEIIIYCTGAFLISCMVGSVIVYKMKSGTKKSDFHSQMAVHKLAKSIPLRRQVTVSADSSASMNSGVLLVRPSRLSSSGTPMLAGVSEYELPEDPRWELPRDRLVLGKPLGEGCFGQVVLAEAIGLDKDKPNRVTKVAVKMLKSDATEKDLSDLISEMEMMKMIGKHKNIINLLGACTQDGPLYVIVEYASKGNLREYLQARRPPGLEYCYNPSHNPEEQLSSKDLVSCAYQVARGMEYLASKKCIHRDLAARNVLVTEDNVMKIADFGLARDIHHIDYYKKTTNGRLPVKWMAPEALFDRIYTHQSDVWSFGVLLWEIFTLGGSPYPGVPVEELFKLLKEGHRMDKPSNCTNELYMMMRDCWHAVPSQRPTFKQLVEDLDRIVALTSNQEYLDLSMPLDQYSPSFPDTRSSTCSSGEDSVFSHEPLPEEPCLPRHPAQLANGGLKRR
Chain of human MET Proto-Oncogene, Receptor Tyrosine Kinase (MET), MET (gene 4233) (P08581 whole entry, looked up): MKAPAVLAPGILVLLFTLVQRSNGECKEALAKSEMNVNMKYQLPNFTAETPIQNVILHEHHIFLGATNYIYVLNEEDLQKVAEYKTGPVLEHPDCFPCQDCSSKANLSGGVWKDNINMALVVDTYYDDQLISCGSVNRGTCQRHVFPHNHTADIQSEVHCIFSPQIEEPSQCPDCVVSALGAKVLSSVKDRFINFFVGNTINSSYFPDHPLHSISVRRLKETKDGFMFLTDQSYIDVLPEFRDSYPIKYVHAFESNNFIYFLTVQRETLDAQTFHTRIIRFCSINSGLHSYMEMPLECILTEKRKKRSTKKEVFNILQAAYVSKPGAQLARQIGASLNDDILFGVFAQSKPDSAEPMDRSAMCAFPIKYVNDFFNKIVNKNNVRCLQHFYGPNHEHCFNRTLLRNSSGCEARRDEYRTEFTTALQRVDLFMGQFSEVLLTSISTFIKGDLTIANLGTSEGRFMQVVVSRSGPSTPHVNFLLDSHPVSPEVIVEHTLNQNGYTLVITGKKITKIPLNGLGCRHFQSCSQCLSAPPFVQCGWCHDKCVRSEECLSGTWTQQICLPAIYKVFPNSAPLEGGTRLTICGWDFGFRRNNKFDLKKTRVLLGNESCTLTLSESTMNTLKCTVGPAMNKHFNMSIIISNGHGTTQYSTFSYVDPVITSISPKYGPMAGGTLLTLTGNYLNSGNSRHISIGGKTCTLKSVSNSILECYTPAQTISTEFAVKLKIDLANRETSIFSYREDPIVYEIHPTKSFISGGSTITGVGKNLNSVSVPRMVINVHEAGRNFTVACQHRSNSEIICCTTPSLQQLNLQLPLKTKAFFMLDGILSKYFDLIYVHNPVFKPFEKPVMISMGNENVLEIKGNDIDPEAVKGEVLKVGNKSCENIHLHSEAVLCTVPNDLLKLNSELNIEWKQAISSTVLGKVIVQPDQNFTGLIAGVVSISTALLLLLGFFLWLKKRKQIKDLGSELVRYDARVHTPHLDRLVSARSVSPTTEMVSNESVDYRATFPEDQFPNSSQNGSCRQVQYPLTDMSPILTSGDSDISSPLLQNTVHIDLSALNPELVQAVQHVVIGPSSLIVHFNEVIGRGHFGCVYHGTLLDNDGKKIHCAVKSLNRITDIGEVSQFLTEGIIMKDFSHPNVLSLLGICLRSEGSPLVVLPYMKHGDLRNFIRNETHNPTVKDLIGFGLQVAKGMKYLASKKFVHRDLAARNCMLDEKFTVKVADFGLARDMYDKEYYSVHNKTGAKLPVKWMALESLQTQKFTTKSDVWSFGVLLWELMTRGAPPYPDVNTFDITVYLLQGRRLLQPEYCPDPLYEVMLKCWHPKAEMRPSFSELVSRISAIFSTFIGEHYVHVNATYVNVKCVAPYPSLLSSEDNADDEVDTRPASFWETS
Chain of Androgen receptor (Homo sapiens) (P10275 whole entry, looked up, the tested form may be a part): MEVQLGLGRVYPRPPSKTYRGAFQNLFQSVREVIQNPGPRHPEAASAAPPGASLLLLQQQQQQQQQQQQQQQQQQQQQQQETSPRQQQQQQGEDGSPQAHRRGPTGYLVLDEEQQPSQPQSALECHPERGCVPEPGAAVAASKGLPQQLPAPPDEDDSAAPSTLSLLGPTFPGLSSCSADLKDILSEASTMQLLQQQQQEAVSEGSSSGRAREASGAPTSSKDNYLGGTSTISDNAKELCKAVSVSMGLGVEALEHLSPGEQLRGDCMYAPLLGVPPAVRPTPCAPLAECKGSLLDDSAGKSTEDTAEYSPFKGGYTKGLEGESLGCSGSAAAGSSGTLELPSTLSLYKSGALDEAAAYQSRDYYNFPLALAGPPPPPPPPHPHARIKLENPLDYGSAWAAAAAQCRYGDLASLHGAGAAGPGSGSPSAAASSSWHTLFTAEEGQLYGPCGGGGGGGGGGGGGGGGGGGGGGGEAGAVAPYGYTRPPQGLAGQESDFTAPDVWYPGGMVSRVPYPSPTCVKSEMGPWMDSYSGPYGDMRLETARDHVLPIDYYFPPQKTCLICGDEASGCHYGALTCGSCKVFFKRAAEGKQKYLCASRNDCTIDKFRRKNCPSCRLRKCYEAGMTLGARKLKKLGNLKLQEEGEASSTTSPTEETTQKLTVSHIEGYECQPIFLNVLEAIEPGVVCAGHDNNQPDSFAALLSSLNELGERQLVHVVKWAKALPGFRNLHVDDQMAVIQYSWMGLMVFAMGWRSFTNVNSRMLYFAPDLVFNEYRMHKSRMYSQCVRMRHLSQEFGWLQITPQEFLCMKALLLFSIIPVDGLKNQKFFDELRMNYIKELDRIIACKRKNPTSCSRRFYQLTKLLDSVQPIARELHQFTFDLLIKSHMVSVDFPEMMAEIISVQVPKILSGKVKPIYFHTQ
Chain of human Phosphatase and Tensin Homolog (PTEN), PTEN (gene 5728) (P60484 whole entry, looked up): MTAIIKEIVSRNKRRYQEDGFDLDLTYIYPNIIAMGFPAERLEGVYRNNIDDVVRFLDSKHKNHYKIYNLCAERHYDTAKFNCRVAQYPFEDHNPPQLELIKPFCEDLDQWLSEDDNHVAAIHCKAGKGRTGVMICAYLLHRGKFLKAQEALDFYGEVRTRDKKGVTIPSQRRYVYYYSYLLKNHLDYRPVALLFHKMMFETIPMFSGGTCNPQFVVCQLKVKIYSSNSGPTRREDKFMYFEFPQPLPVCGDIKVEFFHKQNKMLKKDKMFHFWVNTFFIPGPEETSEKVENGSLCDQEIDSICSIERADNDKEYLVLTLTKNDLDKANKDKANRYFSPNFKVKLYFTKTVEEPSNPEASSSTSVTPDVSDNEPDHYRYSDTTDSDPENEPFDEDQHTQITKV
Chain of rat Monoamine Oxidase, MAO-B, Central (MAOBC), Maob (gene 25750) (P19643 whole entry, looked up): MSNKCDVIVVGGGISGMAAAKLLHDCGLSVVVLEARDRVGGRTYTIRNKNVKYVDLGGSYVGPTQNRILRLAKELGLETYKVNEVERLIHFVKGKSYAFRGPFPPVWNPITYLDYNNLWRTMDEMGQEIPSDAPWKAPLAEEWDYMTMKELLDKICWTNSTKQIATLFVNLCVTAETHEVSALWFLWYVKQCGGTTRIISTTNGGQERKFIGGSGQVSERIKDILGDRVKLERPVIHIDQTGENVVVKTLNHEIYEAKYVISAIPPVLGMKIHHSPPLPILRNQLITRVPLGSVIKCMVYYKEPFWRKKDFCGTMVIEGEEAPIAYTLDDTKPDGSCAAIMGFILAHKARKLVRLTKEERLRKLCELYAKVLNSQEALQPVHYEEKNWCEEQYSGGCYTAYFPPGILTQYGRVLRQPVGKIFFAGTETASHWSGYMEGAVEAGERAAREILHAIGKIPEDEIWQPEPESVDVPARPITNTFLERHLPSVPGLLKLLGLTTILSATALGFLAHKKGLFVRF

In the case of `Fc1ccccc1[C@@H](F)COC1CCC(Nc2ncnc3[nH]ncc23)CC1` (some centres not stated), the call in assay [1], in [2] and in [3] was inactive. Besides, the AC50 is 18.6 µM (active) in [4] and 7.67 µM (active) in [5].
With `CC(C)=CCCC(C)O` (configuration not stated), the outcome in assay [1] and in [6] was inactive.
With `COCC(C)OCC(C)OCC(C)O` (configuration not stated), the result in assay [1], in assay [7], in assay [8] and in [9] was inactive.
For the compound `COc1cc(-c2nc(NC(=O)c3cc4cc(C)cc(C)c4n3CC(=O)O)sc2CCC2CCCCC2)c(OC)cc1Cl`, the compound was classed as inactive in [1]. Moreover, the concentration at half-maximal activity (AC50) was 8.19 µM (active) in [10], 7.75 µM (active) in assay [7] and 11.4 µM (active) in assay [11].
For the compound `N#C[C@@H]1CC(F)(F)CN1C(=O)CNC1CC2CCC(C1)N2c1ncccn1` (some centres not stated), the result in assay [1] and in assay [12] was inactive.
Take `CCC(C)N(C)C(=O)c1cc2ccccc2c(-c2ccccc2Cl)n1` (configuration not stated): the outcome in [1], in [10], in assay [8], in [5] and in [13] was inactive. Besides, the AC50 in assay [14] is 9.67 µM (active).
With `CN(C)c1ccc(N=NS(=O)(=O)O)cc1`, the result in assay [1], in assay [10], in [15], in assay [8], in assay [16] and in [2] was inactive. Also, the compound was called inactive in assay [17], in [6], in assay [18] and in [19]. Also, in assay [3], the AC50 is 21.1 µM (active).
As to `CCOCCOCCO`, the outcome in assay [1], in [2] and in assay [4] was inactive.
As to `Nc1cccc2c(N)cccc12`, the call in assay [1], in assay [8], in [20] and in assay [18] was inactive. Moreover, the values for the AC50 in assay [11] and in assay [3] were 5.35 µM (active) and 25 µM (active), respectively.
On to `CCCCCCCCN(C)CCCCCCCC`, for which the result in [1] was inactive. Also, the AC50 in assay [8] was 36.1 µM (active).
Turning to `O=C(O)c1ccccc1C(=O)OCc1ccccc1`, the compound was classed as inactive in [1] and in [7].

The AC50 is the midpoint of the concentration-response curve, whichever way the signal moves.

The values are drawn from PubChem BioAssay (EPA / NIEHS).
